Compounds without any hit were thinned out: in the full panel of roughly 79,000, 15% have a hit. Values without a mark were called inactive. Active and inactive are the calls of the source. Cut-off read from the data, not from the text of the source: active = growth inhibition above about 70%; inactive = the rest.
Experiments:
[1] = NCI Yeast Anticancer Drug Screen. Data for the rad50 strain (AID 155);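 note: 0% = growth of vehicle-only cultures of the same strain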; conditions: S. cerevisiae rad50 strain growth inhibition, hits give high values
Outline: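 A DNA repair-deficient yeast mutant serves as the test organism; compound-induced growth inhibition is calculated against vehicle-treated cells.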

[2] = NCI Yeast Anticancer Drug Screen. Data for the mec2-1 strain (AID 157); conditions: S. cerevisiae mec2-1 strain, hits give high values
Outline: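 Mutant yeast (mec2-1) grown with compound; growth inhibition relative to vehicle control reported.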

[3] = NCI Yeast Anticancer Drug Screen. Data for the sgs1 mgt1 strain (AID 161);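 note: 0% = growth of cultures given vehicle only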; conditions: S. cerevisiae sgs1 mgt1 strain, hits give high values
Outline: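 This yeast growth screen uses a strain with defined DNA-repair lesions; compound-treated growth is compared with vehicle-treated growth.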

[4] = NCI Yeast Anticancer Drug Screen. Data for the cln2 rad14 strain (AID 165);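 note: 0% = growth equal to vehicle treated cultures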; conditions: S. cerevisiae cln2 rad14 strain, hits give high values
Outline: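 Readout is yeast growth inhibition versus vehicle-treated controls, using a strain with cln2 and rad14 alterations exposed to compound.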

[5] = NCI Yeast Anticancer Drug Screen. Data for the bub3 strain (AID 167); conditions: S. cerevisiae bub3 mutant strain, hits give high values
Outline: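 Inhibition values come from growth of compound-treated mutant yeast normalised to vehicle-treated controls.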

[6] = NCI Yeast Anticancer Drug Screen. Data for the mlh1 rad18 strain (AID 175); conditions: S. cerevisiae mlh1 rad18 strain growth inhibition, hits give high values
Outline: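 Genetically defined yeast (DNA repair-deficient) exposed to compounds; growth inhibition determined relative to vehicle.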

[7] = at 5.0 µM (retest, dose inferred, filed as 0.5)
[8] = at 50.0 µM (retest, dose inferred, filed as 5.0)

SMILES | growth inhibition [1, 7] | growth inhibition [1, 8] | growth inhibition ([1]; at 50.0 µM) | growth inhibition [2, 7] | growth inhibition [2, 8] | growth inhibition ([2]; at 50.0 µM) | growth inhibition [3, 7] [%] | growth inhibition [3, 8] | growth inhibition ([3]; at 50.0 µM) | growth inhibition [4, 7] [%] | growth inhibition [4, 8] | growth inhibition ([4]; at 50.0 µM) | growth inhibition [5, 7] | growth inhibition [5, 8] | growth inhibition ([5]; at 50.0 µM) | growth inhibition [6, 7] | growth inhibition [6, 8] | growth inhibition ([6]; at 50.0 µM)
CCOC(=O)c1cnc(SCc2ccc(Cl)cc2Cl)nc1Cl | 1% | 47% | 38.4% | 0% | 73% (active) | 54.6% | 16 | 66% | 58.5% | -3 | 59% | 71.8% (active) | 0% | 54% | 25.7% | 0% | 62% | 65%
Cc1cc2c(cc1C)[n+](=O)c(C(=O)C/C(=N/NC(=O)CC#N)C(=O)Nc1ccccc1C(F)(F)F)c(C)n2[O-] | 53% | 53% | 92.4% (active) | 57% | 57% | 91% (active) | 58 | 58% | 91.8% (active) | 38 | 38% | 91.5% (active) | 46% | 46% | 94% (active) | 54% | 54% | 90.8% (active)
C[N+](C)(C)CCC(=O)c1ccco1 | 7% | 99% (active) | 99.5% (active) | 16% | 100% (active) | 99.7% (active) | 10 | 99% (active) | 99.5% (active) | 8 | 99% (active) | 96% (active) | 7% | 99% (active) | 99.7% (active) | 4% | 99% (active) | 99.2% (active)
CCCCOc1c(OCCCC)c(=O)c1=O | 78% (active) | 54% | -13.6% | 88% (active) | 79% (active) | -48.5% | 14 | 19% | -31.6% | 37 | 48% | 16.4% | 54% | 54% | -26.6% | 78% (active) | 55% | 40.5%
CNC(=O)N/N=C/c1ccc([N+](=O)[O-])o1 | 12% | 40% | 65.2% | 4% | 22% | 38.6% | 7 | 29% | 70.3% (active) | 9 | 15% | 11.8% | 10% | 38% | 34% | 12% | 48% | 71.5% (active)
CCOC(=O)/C(=C/c1ccc2ccccc2c1)P(=O)(OCC)OCC | -17% | -15% | 76.6% (active) | 6% | -13% | 69.2% | -6 | -5% | 66.8% | 10 | 19% | 71.1% (active) | 16% | 9% | 75.5% (active) | -18% | -7% | 58%
N#CC1=CN=C2C=CC=C3N=C(C(Cl)(Cl)Cl)N=C1N32 | 19% | 93% (active) | 49.9% | 7% | 97% (active) | 39.3% | 28 | 97% (active) | 87.2% (active) | 2 | 91% (active) | 14.8% | -1% | 89% (active) | 20.3% | 25% | 95% (active) | 76.8% (active)
CCCCCCCCCCCCOC(=O)C[n+]1cccc(C(=O)Nc2ccc(Cl)cc2)c1 | 76% (active) | 98% (active) | 98.8% (active) | 56% | 99% (active) | 99.2% (active) | 60 | 98% (active) | 99% (active) | 53 | 99% (active) | 100% (active) | 85% (active) | 99% (active) | 98.8% (active) | 88% (active) | 99% (active) | 98.4% (active)
